Bioassay records as filed in PubChem BioAssay.
A selection: hits, their analogues and other compounds. The true share with any hit is near 0.47%.
MmCpn inh: inhibitors of Methanococcus maripaludis chaperonin TRiC (MmCpn). actives 0.031% (n = 330,000). purified Mm-Cpn ATPase, ADP Transcreener TR-FRET. Potency, µM (series often up to 76.9 µM), actives largely listed as inhibitors. AID 504842; note: nearly all actives have a fitted effect of over 80% in size
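Inhibition of chaperonin ATP hydrolysis is measured as reduced ADP production, detected by competitive TR-FRET in which signal falls with ADP. Final enzyme 25 nM and ATP 10 uM, reacted 30 min at 37°C.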
CCT modulator: modulators of cytosolic chaperonin (CCT/TRiC) activity. purified chaperonin ATPase assay, HTRF ADP detection, 30 min. activity change, % (no concentration beside the values), hits read low. actives 0.3% (n = 360,000); in the data active = activity change below about -30%
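TRiC (40 or 20 nM final, by batch activity) in 30 mM Tris pH 7.4, 100 mM KCl, 5 mM MgCl2, 1 mM DTT was treated with compound at 76 uM single dose, then 10 uM ATP, 30 min at 37 °C. ADP was read by HTRF Transcreener.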
AT treatment: potential ataxia-telangiectasia treatment | F2112 A-T fibroblasts, KAP-1 phosphorylation AlphaLISA; neocarzinostatin DNA damage 30 min before lysis | Potency, µM (top dose mostly 57.5 µM), usual class: activators | actives 0.19% (n = 320,000); note: nearly all actives have a fitted effect of over 45% in size
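ATM-like activity read as KAP-1 phosphorylation via AlphaLISA donor/acceptor antibody pairs after lysis and 6 hr at 25C. Cells were ATM-null patient fibroblasts (F2112, hTERT), dosed 60 min, then exposed to the DSB inducer NCS for 30 min.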
Anesthetic bind: candidate novel general anesthetic via apoferritin binding | P02791 | Potency, µM (series often up to 77.5 µM), usual class: inhibitors | actives 0.074% (n = 350,000) | apoferritin/1-aminoanthracene competitive binding, fluorescence; note: nearly all actives have a fitted effect of over 20% in size
Target sequence (P02791 2-175 limits assumed): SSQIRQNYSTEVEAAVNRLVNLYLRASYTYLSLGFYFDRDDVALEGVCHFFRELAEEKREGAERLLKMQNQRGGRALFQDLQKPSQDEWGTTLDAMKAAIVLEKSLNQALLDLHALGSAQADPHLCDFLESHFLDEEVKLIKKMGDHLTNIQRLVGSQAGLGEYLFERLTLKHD
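Concentration-response curves derived by four-parameter Hill fitting of normalized fluorescence, where compounds displaced 1-AMA from 10 uM horse apoferritin following a brief 10 min room-temperature incubation; propofol titration acted as positive control.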
Hits are given with their value; - = inactive; ? = inconclusive; . = no result shown. Unless noted, calls come from the whole dose curve; as a rule, active = well fitted curve in the direction sought with a large enough effect; inconclusive = small, poorly fitted or top-dose-only effect, or another doubt; inactive = no such curve, though single readings can be large; an effect the other way counts as inactive or inconclusive.

SMILES	MmCpn inh	CCT modulator	AT treatment	Anesthetic bind
COC(=O)C1CN(C#N)N(c2ccc(Cl)cc2)C12c1ccccc1-c1ccccc12 (stereo not given)	-	-	13µM	-
C=C(C=O)C[C@@H]1C[C@H](O)C2OC3C[C@]4(C)OC5/C=C\CC6OC7C(CC=CCC6OC5CCCC4OC3CC2O1)OC1CC2OC3CC(=O)OC3C[C@@H](C)C[C@@]2(C)OC1C[C@@H]7C (stereo not given in full)	-	-	25µM	-
COc1ccc(-n2c(SCCN(C)C)nc3ccccc3c2=O)cc1	-	-113	-	-
CN1CCN(c2ccc([N+](=O)[O-])c3no[n+]([O-])c23)CC1	-	-	16µM	-
CCOC(=O)c1cccc(NC(=O)NCc2ccc3c(c2)CCN3C(=O)c2ccccc2)c1	.	.	.	-
CC(C)c1ccc(-n2c(O)c(C=NC(CCS(C)=O)C(=O)O)c(=O)[nH]c2=S)cc1 (stereo not given)	-	-	7.9µM	-
COC(=O)C1=C(c2ccc(-c3ccccc3)c(F)c2)C[C@@H]2CC[C@H]1N2C(=O)N1CCCCC1	-	-	-	.
COC(=O)C1=C(c2ccc(-c3ccccc3)c(F)c2)C[C@@H]2CC[C@H]1N2C(=O)N1CCCC1	-	-33	-	.
O=[N+]([O-])c1ccc(N(CCO)CCO)c2c1no[n+]2[O-]	.	-	.	.
ClC1=C(Cl)C2(Cl)C3C(Cl)C=CC3C1(Cl)C2(Cl)Cl (stereo not given)	-	-	40µM	?
Nc1ccc(-c2ccccc2)cc1	.	-52	.	.
C=C(C=O)CC1CC(O)[C@]2(C)OC3C[C@@H]4OC5C[C@]6(C)O[C@]7(C)CCC8OC9C[C@]%10(C)OC(/C(C)=C\CO)C(O)CC%10OC9CC(C)C8OC7CC6O[C@]5(C)C/C=C\C4OC3CC2O1 (stereo not given in full)	-	-	-	.
Cc1cccc(N2C(=O)NC(=O)/C(=C\C=C\c3ccco3)C2=O)c1	-	-	4µM	-
CC1(C)C[C@H]2C=C(C=O)[C@]3(C=O)C[C@]3(C)[C@H]2C1	-	-	3.5µM	-
Cc1ccc(N2C(=O)NC(=O)/C(=C\C=C\c3ccco3)C2=O)cc1	-	-	-	-
COc1ccc(/C(=N/OC(C)=O)c2nccc3cc(OC)c(OC)cc23)cc1OC	-	-	-	-
CC1(C)C(C(=O)N2CCN(c3ccc(Cl)cc3)CC2)C1(C)C	-	-	-	-
COc1ccc(CCNC(=O)c2ccc3c(c2)CCN3S(=O)(=O)c2ccc(C)cc2)cc1OC	.	.	.	-
O=C1NC(=O)C2C1C1(Cl)C(Cl)=C(Cl)C2(Cl)C1(Cl)Cl (stereo not given)	.	-	.	.
